Measurements taken from PubChem BioAssay (Tox21).
“And” between values parts separate entries of the source, which are not always exact repeats. Identical values can stand only once. Results filed as inconclusive are left out. The source made the active and inactive calls. Unless noted, calls come from the whole dose curve; as a rule, active = well fitted curve in the direction sought with a large enough effect in the repeat runs; inconclusive = weak or mixed curves; inactive = no such curve, though single readings can be large; an effect the other way counts as inactive or inconclusive.

Experiments:
[1] = qHTS assay to identify small molecule antagonists of the constitutive androstane receptor (CAR) signaling pathway - cell viability counter screen (AID 1224837); note: nearly all actives have a fitted effect of over 45% in size
Procedure, shortened: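 Using CellTiter-Fluor, viability is scored in HepG2 cells stably carrying hCAR and a 2.2kb CYP2B6 reporter after 23 hr compound exposure across 15 concentrations, with CITCO present at 50 nM.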

[2] = qHTS assay to identify small molecule antagonists of the estrogen related receptor signaling pathway with the pleiotropic PPARgamma coactivator (PGC) from Tox21 10K library (AID 1224841; call rule not given here; note: actives are mostly falling curves and most rising ones were filed inactive; nearly all actives have a fitted effect of over 50% in size)
Procedure, shortened: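 Each well held 2,000 PGC/ERR cells, pre-incubated six hours (37 C, 5% CO2). Test substances in DMSO were added by pin tool and left for 18 h at 37 C before luciferase detection by One-Glo.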

[3] = qHTS assay to identify small molecule agonists of the estrogen related receptor signaling pathway with the pleiotropic PPARgamma coactivator (PGC) from Tox21 10K library (AID 1224842); note: nearly all actives have a fitted effect of over 15% in size
Procedure, shortened: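 PGC/ERR reporter cell line, 2,000 cells per well, incubated 6 h at 37 C before 23 nL compound in DMSO was added. After 18 h at 37 C, One-Glo luminescence read following 30 min at room temperature.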

[4] = target: Thyrotropin receptor (Homo sapiens) (UniProt P16473); test: qHTS assay to identify small molecule agonists of the thyroid stimulating hormone receptor (TSHR) signaling pathway (AID 1224843; calls by dose curve; note: nearly all actives have a fitted effect of over 45% in size)
Procedure, shortened: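 TSHR-HEK293 cells in agonist mode, 30 min room-temperature step, then cAMP measured by competitive HTRF (cAMP-d2 with anti-cAMP cryptate) after 1 h at room temperature. Tested at 15 concentrations in triplicate.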

[5] = qHTS assay to identify small molecule agonists of the hypoxia (HIF-1) signaling pathway - cell viability counter screen (AID 1224844; calls by dose curve; note: nearly all actives have a fitted effect of over 50% in size)
Procedure, shortened: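 Multiplexed with the HRE beta-lactamase assay, this viability read used CellTiter-Glo luminescence (30 min, RT) on HRE-bla ME-180 cells treated 17 hrs with compounds in 0.5% dialyzed FBS medium.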

[6] = qHTS assay to identify small molecule agonists of H2AX (AID 1224845; active = well fitted activation curve with a large enough effect in the signal ratio in the repeat runs, not every such curve was filed as active; the % refers to the signal ratio)
Procedure, shortened: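 Wild-type CHO-K1 cells, plated overnight, exposed 3hr at 37C to 15 concentrations (0.76% DMSO final). Lysed, then HTRF anti-pH2AX (S139) cryptate and anti-H2AX-d2 antibodies, 24 hr room temperature; 665/620 nm emission read.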

[7] = qHTS assay to identify small molecule agonists of the hypoxia (HIF-1) signaling pathway (AID 1224846; active = well fitted activation curve with a large enough effect in the signal ratio in the repeat runs, not every such curve was filed as active; the % refers to the signal ratio)
Procedure, shortened: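 Hypoxia-pathway activation was scored as increased beta-lactamase from an HRE-controlled reporter in ME-180 cells; plated at 2,000 cells per well with 0.5% dialyzed FBS, they were exposed 17 hrs to compounds and then given CCF4-AM.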

[8] = qHTS assay to identify small molecule antagonists of the estrogen related receptor (ERR) signaling pathway from Tox21 library (AID 1224848); note: nearly all actives have a fitted effect of over 50% in size
Procedure, shortened: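 ERR reporter cell line (from NTP) seeded 2,000 cells/well, rested 6 h at 37 C/5% CO2, then pin-dosed with compounds in DMSO. After 18 h at 37 C, ONE-Glo added; luminescence read after 30 min at room temperature.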

[9] = qHTS assay to identify small molecule agonists of the estrogen related receptor (ERR) signaling pathway from Tox21 library (AID 1224849; calls by dose curve; note: nearly all actives have a fitted effect of over 15% in size); conditions: ERR reporter cell line, ONE-Glo luciferase, 18 h
Procedure, shortened: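 Six hours post-seeding at 37 C/5% CO2, ERR cells receive DMSO-solubilised compounds; after 18 h at 37 C, ONE-Glo reagent is applied and luminescence recorded.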

[10] = qHTS RealTime-Glo MT Cell Viability Assay in HepG2 cells - 24 hour (AID 1224867); note: nearly all actives have a fitted effect of over 50% in size
Procedure, shortened: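 HepG2 cells (600/well) were dispensed with RealTime-Glo reagents, incubated 5 h at 37 °C, then treated with compounds in DMSO for up to 40 h. Nonlytic NanoLuc luminescence reflecting viable cells was read at each stated time point.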

[11] = qHTS RealTime-Glo MT Cell Viability Assay in HEK293 cells - 32 hour (AID 1224868)
Procedure, shortened: (§1)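 HEK293 cells seeded with NanoLuc/prosubstrate reagent, rested 5 h at 37 C, then dosed and kept at 37 C up to 40 h. Nonlytic real-time luminescence from viable cells read at 0, 8, 16, 24, 32 and 40 h.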

[12] = A CellTox Green Cytotoxicity Assay to monitor cytotoxicity in HEK293 cells - 0 hour (AID 1224869); note: nearly all actives have a fitted effect of over 50% in size
Procedure, shortened: (§2)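 Seeding of HEK293 cells together with cytotoxicity dye preceded a 5 h incubation at 37 C/5% CO2. Test compounds in DMSO were then added and fluorescence monitored across 40 h.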

[13] = qHTS RealTime-Glo MT Cell Viability Assay in HepG2 cells - 40 hour (AID 1224870); note: nearly all actives have a fitted effect of over 50% in size
Procedure, shortened: (§3)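 HepG2 cells (600/well) mixed with RealTime-Glo MT reagent, settled 5 h at 37 C/5% CO2 before compound addition. Nonlytic NanoLuc luminescence from viable-cell prosubstrate reduction read repeatedly during 40 h treatment at 37 C.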

[14] = A CellTox Green Cytotoxicity Assay to monitor cytotoxicity in HEK293 cells - 40 hour (AID 1224871); note: nearly all actives have a fitted effect of over 45% in size
Procedure, shortened: as §2

[15] = qHTS RealTime-Glo MT Cell Viability Assay in HEK293 cells - 16 hour (AID 1224872)
Procedure, shortened: as §1

[16] = qHTS RealTime-Glo MT Cell Viability Assay in HepG2 cells - 8 hour (AID 1224873); note: nearly all actives have a fitted effect of over 55% in size
Procedure, shortened: as §3

[17] = qHTS assay to identify small molecule antagonists of the estrogen related receptor signaling pathway with the pleiotropic PPARgamma coactivator (PGC) from Tox21 10K library - cell viability counter screen (AID 1224840; active = well fitted cell-killing curve with a large enough effect in the repeat runs, not every such curve was filed as active; note: nearly all actives have a fitted effect of over 40% in size)
Procedure, shortened: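 Here the PGC/ERR cells serve as a cytotoxicity control: they are exposed to compounds for 17.5 hours at 37 C, and live-cell signal is quantified using CellTiter-Fluor fluorescence.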

[18] = qHTS assay to identify small molecule agonists of H2AX - cell viability counter screen (AID 1224847; calls by dose curve; note: top concentration of the series differs between compounds; nearly all actives have a fitted effect of over 30% in size)
Procedure, shortened: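 CHO-K1 wt, 1000 cells/well, o/n 37C; cpds 15 conc, 3 h 37C, 0.76% DMSO; CellTiter-Glo, 30 min RT, luminescence.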

[19] = target: Nuclear receptor subfamily 1 group I member 3 (Homo sapiens) (UniProt Q14994); test: qHTS assay to identify small molecule antagonists of the constitutive androstane receptor (CAR) signaling pathway (AID 1224838);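 note: HepG2 cells stably expressing hCAR with CYP2B6 luciferase reporter stimulated by CITCO; nearly all actives have a fitted effect of over 40% in size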
Procedure, shortened: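 Reporter luminescence was quantified after 24 h exposure of hCAR/CYP2B6-2.2kb double-stable HepG2 cells to compounds at 15 concentrations in the presence of 50 nM CITCO final.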

[20] = target: Nuclear receptor subfamily 1 group I member 3 (Homo sapiens) (UniProt Q14994); test: qHTS assay to identify small molecule agonists of the constitutive androstane receptor (CAR) signaling pathway (AID 1224839);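 note: HepG2 cells stably carrying human CAR and a CYP2B6 luciferase reporter; nearly all actives have a fitted effect of over 15% in size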
Procedure, shortened: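 Luminescence read-out (ONE-Glo, 30 min, room temperature) from double-stable HepG2-CYP2B6-hCAR cells exposed 24 h to 15-point compound series in presence of 0.75 uM PK11195 final.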
% is set by controls: 0 for no effect and ±100 for the full control effect.

Nuclear receptor subfamily 1 group I member 3 (Homo sapiens), sequence (Q14994 whole entry, looked up): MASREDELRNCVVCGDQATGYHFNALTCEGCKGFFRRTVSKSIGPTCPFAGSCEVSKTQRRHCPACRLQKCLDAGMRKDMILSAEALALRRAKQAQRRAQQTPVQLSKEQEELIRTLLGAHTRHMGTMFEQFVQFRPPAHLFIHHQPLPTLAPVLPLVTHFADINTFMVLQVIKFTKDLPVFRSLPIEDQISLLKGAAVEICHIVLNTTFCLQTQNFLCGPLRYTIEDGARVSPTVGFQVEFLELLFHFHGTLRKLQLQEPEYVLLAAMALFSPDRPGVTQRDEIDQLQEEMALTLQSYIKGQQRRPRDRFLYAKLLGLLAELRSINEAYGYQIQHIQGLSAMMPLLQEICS
Thyrotropin receptor (Homo sapiens), sequence (P16473 whole entry, looked up): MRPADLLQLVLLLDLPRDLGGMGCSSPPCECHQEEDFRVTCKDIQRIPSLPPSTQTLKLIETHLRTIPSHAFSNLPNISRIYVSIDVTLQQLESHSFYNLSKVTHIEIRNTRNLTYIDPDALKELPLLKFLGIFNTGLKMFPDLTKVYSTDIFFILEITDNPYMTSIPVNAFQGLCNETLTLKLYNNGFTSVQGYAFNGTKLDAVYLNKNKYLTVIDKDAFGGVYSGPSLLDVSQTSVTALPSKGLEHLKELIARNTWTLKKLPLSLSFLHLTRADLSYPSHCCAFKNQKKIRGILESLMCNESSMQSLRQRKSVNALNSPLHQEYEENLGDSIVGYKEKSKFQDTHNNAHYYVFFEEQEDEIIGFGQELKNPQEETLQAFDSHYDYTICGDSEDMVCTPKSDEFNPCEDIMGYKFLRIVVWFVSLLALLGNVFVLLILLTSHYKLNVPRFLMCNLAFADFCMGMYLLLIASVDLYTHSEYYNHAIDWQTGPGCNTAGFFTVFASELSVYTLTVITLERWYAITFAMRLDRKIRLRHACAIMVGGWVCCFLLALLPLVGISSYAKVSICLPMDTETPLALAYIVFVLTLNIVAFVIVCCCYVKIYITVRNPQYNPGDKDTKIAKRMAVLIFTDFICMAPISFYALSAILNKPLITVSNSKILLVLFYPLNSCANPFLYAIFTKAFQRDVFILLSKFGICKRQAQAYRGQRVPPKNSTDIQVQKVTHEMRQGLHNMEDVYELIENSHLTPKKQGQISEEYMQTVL

OC(O)C(Cl)(Cl)Cl
inactive: Potency [1] | Potency [2] | outcome [3] | Potency [4] | Potency [5] | Potency [6] | outcome [7] | Potency [8] | activity change, positive = activation ([9]; at 42.5 µM (top of the series)) 0.553% | activity change, positive = activation ([9]; at 92.4 µM (top of the series)) -4.47% | outcome [10] | Potency [11] | Potency [12] | outcome [13] | Potency [14] | outcome [15] | outcome [16]

O=[N+]([O-])c1ccccc1
inactive: Potency [1] | Potency [17] | Potency [2] | outcome [3] | Potency [4] | Potency [5] | Potency [6] | outcome [7] | Potency [18] | Potency [8] | activity change, positive = activation ([9]; at 92.4 µM (top of the series)) 8.72% and 8.25% | outcome [10] | Potency [11] | Potency [12] | outcome [13] | Potency [14] | outcome [15] | outcome [16]

c1ccc(OP(Oc2ccccc2)Oc2ccccc2)cc1
inactive: Potency [1] | Potency [19] | Potency [20] | Potency [4] | Potency [5] | Potency [6] | outcome [7] | outcome [10] | Potency [11] | Potency [12] | outcome [13] | Potency [14] | outcome [15] | outcome [16]

CC(Oc1ccc(Cl)cc1Cl)C(=O)O (configuration not stated)
inactive: Potency [1] | Potency [4] | Potency [5] | Potency [6] | outcome [7] | Potency [18] | outcome [10] | Potency [11] | Potency [12] | Potency [14] | outcome [15] | outcome [16]

C#CCN(C)[C@H](C)Cc1ccccc1
inactive: Potency [1] | Potency [17] | Potency [4] | Potency [5] | Potency [6] | outcome [10] | Potency [11] | Potency [12] | outcome [13] | Potency [14] | outcome [15] | outcome [16]

O=c1ccc(=O)[nH][nH]1
inactive: Potency [1] | Potency [2] | outcome [3] | Potency [4] | Potency [5] | Potency [6] | outcome [7] | Potency [18] | Potency [8] | activity change, positive = activation ([9]; at 92.4 µM (top of the series)) 3.51% and 9.01% | outcome [10] | Potency [11] | Potency [12] | Potency [14] | outcome [15] | outcome [16]

ClCCBr
inactive: Potency [1] | Potency [19] | Potency [20] | Potency [2] | outcome [3] | Potency [4] | Potency [5] | Potency [6] | outcome [7] | Potency [18] | Potency [8] | activity change, positive = activation ([9]; at 92.4 µM (top of the series)) 3.01% and -0.293% | outcome [10] | Potency [11] | Potency [12] | outcome [13] | Potency [14] | outcome [15] | outcome [16]

COC(=O)NS(=O)(=O)c1ccc(N)cc1
inactive: Potency [19] | Potency [20] | Potency [17] | Potency [2] | outcome [3] | Potency [4] | Potency [5] | Potency [6] | outcome [7] | Potency [18] | Potency [8] | activity change, positive = activation ([9]; at 92.4 µM (top of the series)) 6.12% and 0.416% | outcome [10] | Potency [11] | Potency [12] | outcome [13] | Potency [14] | outcome [15] | outcome [16]
